Screens (PubChem)
TWEAK-Fn14 inh: inhibitors of TWEAK-Fn14 interaction signaling; TWEAK-stimulated Fn14 reporter cells, luciferase luminescence, 8 h; 360,000 tested, 2% active; inhibition, % at 10 µM; AID 1159606; in the data active = inhibition above about 50%
LGR2 antag: inhibitors of bursicon-induced Drosophila LGR2 receptor cAMP signaling | inhibition, % at 9.99 µM | 380,000 tested, 0.35% active | HEK293 LGR2, CRE-luciferase, bursicon-stimulated, 4 h;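 active = drop in luminescence signal, shown as inhibition above about 50% in the replicate tests, limit read from the data, passing the limit was not always enough; inconclusive = probably only some replicates passing the limit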;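 note: agonist challenge used bursicon conditioned medium at about half maximal strength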
HSP90 refold inh: blocks HSP90-mediated luciferase refolding in reticulocyte lysate. 290,000 tested, 0.91% active. AID 1789. inhibition, % at 5.6 µM. Rabbit reticulocyte lysate, luciferase refolding luminescence, 3 h;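 active = inhibition above the screen-wide mean plus 3 SD, computed separately per campaign, cut at about 16% in these data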;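 note: 0% = DMSO wells and 100% = 60 µM geldanamycin wells; inhibitors lower the luminescence because luciferase stays unfolded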
TROY NFkB inh: TROY signaling inhibition; Q293 LMP1-TROYcd NF-kB luciferase reporter, 4 h; AID 1347056; inhibition, % at 10 µM; 360,000 tested, 0.98% active;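 active = compounds whose plate-normalised and pattern-corrected inhibition of the luciferase reporter signal at the single screening dose is 50% or more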
An asterisk follows results filed as active; ? = inconclusive; nt = no result given. Rows were chosen to be rich in hits. Some 2.2% of all compounds tested hit in one or more screens of this group.

SMILES | TWEAK-Fn14 inh | LGR2 antag | HSP90 refold inh | TROY NFkB inh
COc1ccc(-c2cc(=O)oc3c(C)c(O)c(CN(C)C)cc23)cc1 | 23 | nt | 0 | 60*
O=C(CN1CCOCC1)Nc1nc(-c2ccc3c(c2)CCN3S(=O)(=O)c2ccccc2)cs1 | 53* | 12 | -1 | 47
Cc1cc(=O)oc2cc(OCC(=O)Nc3nnc(CC(C)C)s3)ccc12 | -3 | nt | 0 | 12
COc1ccc(OC)c(C(=O)c2coc3ccc(OC(C)=O)cc23)c1 | -23 | -29 | 1 | -54
COc1ccc(OCc2n(CC(=O)OC3CC(C)CCC3C(C)C)c3ccccc3[n+]2C)cc1 (stereo not drawn) | 42 | 23 | 5 | 47
COc1ccccc1-c1c(C#N)c(N)nc2c1CCc1ccccc1-2 | 73* | 21 | 4 | 54*
Cc1ccc(OCC(=O)N2CCN(c3nnc(-c4ccc(C)cc4)c4ccccc34)CC2)cc1 | 51* | nt | 3 | 59*
COc1ccc(S(=O)(=O)N2C[C@@H](O)COC[C@@H]3O[C@@H](CC(=O)NCCN4CCCCC4)CC[C@H]32)cc1 | nt | -5 | nt | nt
CO[C@@H]1CN(C)C(=O)c2ccc(NC(=O)C3CC3)cc2OC[C@@H](C)N(Cc2nccs2)C[C@H]1C | nt | -12 | nt | nt
S=C(Nc1ccc2nsnc2c1)NC1CCCCC1 | 6 | -79 | 7 | -70
N#C[C@@H]1[C@H](c2ccc(C#CC3CCCCC3)cc2)[C@@H](CO)N1C(=O)c1cccc(F)c1 | nt | 65* | nt | nt
Cc1cc(C)c(NS(=O)(=O)c2ccc(NC(=O)c3cccs3)cc2)c(C)c1 | 41 | 37 | -6 | 51*
CC(C)c1ccc(N=Cc2c(O)c3ccccc3oc2=O)cc1 | 82* | -17 | 14 | 69*
CCOC(=O)C(=Cc1ccc(OCc2ccc([N+](=O)[O-])cc2)c(OC)c1)C(=O)OCC | 58* | nt | 1 | 30
COCCCn1c(-c2ccc(S(=O)(=O)N3CCOCC3)cc2)csc1=Nc1ccccc1 | 71* | 9 | -3 | 29
O=C(N[C@@H]1CC[C@@H](CCn2cc(-c3ccccn3)nn2)O[C@@H]1CO)c1cccnc1 | nt | -6 | nt | nt
c1ccc(-c2nnnn2-c2ccccc2)cc1 | -4 | 7 | 0 | -8
CCCC(NS(=O)(=O)c1ccc(-c2ccc(=O)[nH]n2)s1)c1cccs1 (stereo not drawn) | 58* | -12 | -1 | 35
CC1CCc2nc(NC(=O)C3CC3)sc2C1 (stereo not drawn) | -27 | -62 | 1 | -60
Cc1c(C)n(Cc2ccccc2)c2ncnc(Cl)c12 | 65* | 8 | 13 | 38
CCOc1ccccc1NC(=O)c1nc(S(=O)(=O)Cc2ccccc2)ncc1Cl | 74* | 3 | 4 | 75*
COC(=O)COc1ccc(S(=O)(=O)Nc2ccc3c(c2)OCCO3)cc1C | 56* | 9 | 0 | 56*
COc1ccc(Cc2[nH]n3c(=O)c(Cl)c(C)nc3c2-c2ccccc2)cc1 | 26 | -30 | 0 | 69*
Cc1ccc(NC(=O)COc2ncnc3ccccc23)cc1S(=O)(=O)N1CCOCC1 | 13 | 5 | 4 | 13
Nc1nc(SCC(=O)C23CC4CC(CC(C4)C2)C3)n[nH]1 | 72* | nt | 2 | nt
SMILES | TWEAK-Fn14 inh | LGR2 antag | HSP90 refold inh | TROY NFkB inh
O=C1CC(c2ccc(O)cc2)Oc2cc(O)cc(O)c21 (stereo not drawn) | -6 | -6 | -3 | -30
CCC(C)N(CC(=O)Nc1cccc(C)c1C)C(=O)CCl (stereo not drawn) | 60* | nt | 6 | 8
O=C(Nc1nc(-c2ccc(S(=O)(=O)N3CCCCCC3)cc2)cs1)c1ccccc1 | 70* | nt | -3 | 45
CC1CCCC(NC(=O)CCNC(=O)c2ccc(Cl)cc2)C1C (stereo not drawn) | -5 | -5 | nt | -28
COCC#Cc1ccc2c(c1)O[C@@H](CN(C)C(=O)C1CC1)[C@@H](C)CN([C@@H](C)CO)S2(=O)=O | nt | -4 | nt | nt
COC(=O)c1ccccc1NC(=O)CSc1nnc(-c2ccc(C)cc2)o1 | nt | nt | 4 | nt
COc1cccc(S(=O)(=O)N[C@@H]2CC[C@@H](CCn3cc(-c4ccccn4)nn3)O[C@@H]2CO)c1 | nt | 3 | nt | nt
Cc1cccc(C)c1NC(=O)CCCSc1nc2ccccc2s1 | -25 | -7 | 0 | 2
O=C(c1[nH]ncc1-c1cccc(Br)c1)C1CO1 (stereo not drawn) | 54* | 17 | 4 | 4
Cc1cc(=O)n(Cc2ccccc2)c2ccccc12 | -36 | -10 | -2 | -7
Cc1ccc(-n2c(C)cc(C(=O)COc3cccnc3[N+](=O)[O-])c2C)cc1 | 63* | -38 | 3 | 30
CCc1[nH]nc(C(=O)NC2CCCc3c2cnn3-c2cc(C)cc(C)c2)c1C (stereo not drawn) | -20 | -17 | 3 | 58*
O=C(NCC[C@@H]1CC[C@H](NS(=O)(=O)c2ccc(Cl)cc2)[C@H](CO)O1)Nc1ccc(F)cc1 | nt | -2 | nt | nt
CC(=O)Nc1ccc(N2CCOCC2)c(S(=O)(=O)Nc2ccccc2Cl)c1 | 16 | 9 | nt | -11
O=C(C[C@@H]1CC[C@@H]2[C@H](COC[C@H](O)CN2Cc2ccccc2)O1)NCc1ccccc1Cl | nt | 1 | nt | nt
CCC(=O)Nc1ccc2c(c1)OC[C@H](C)N(C(=O)CN(C)C)C[C@@H](C)[C@@H](OC)CN(C)C2=O | nt | 11 | nt | nt
CC(=O)Nc1cccc(NC(=O)Nc2cccc3ccccc23)c1 | -1 | 1 | 1 | 24
Cc1noc(C)c1NC(=O)Nc1ccc2c(c1)CC(=O)N([C@@H](C)CO)C[C@@H](C)[C@@H](CN(C)C(=O)Nc1c(C)noc1C)O2 | nt | -13 | nt | nt
Cc1ccccc1N(Cc1cc(=O)[nH]c2ccccc12)C(=O)CCl | 70* | 37 | 0 | -5
O=C(O)c1cc(OCc2ccccc2)cc(OCc2ccccc2)c1 | 8 | 11 | -3 | 5
CC(=O)Nc1nc(-c2ccc3c(c2)CCN3S(C)(=O)=O)cs1 | 5 | -41 | 0 | -18
O=C(CSc1nc(O)cc(=O)n1-c1ccccc1)Nc1nc2ccccc2s1 | 41 | -18 | 0 | 64*
O=C(O)c1ccc(N2C(=O)CSC2=S)cc1 | 68* | 26 | nt | 37
Cc1nc(C)c(-c2csc(Nc3ccccn3)n2)s1 | 55* | -24 | 4 | -4
